The values that follow come from PubChem BioAssay (EPA / NIEHS).

Common to all, as to conditions: mRNA level, 48 h; actives raise or lower the signal
Read-out in test [1]: Cyclin D1 (CCND1), CCND1 (gene 595)
Kind of test: LTEA_HepaRG_CCND1: Life Technologies and Expression Analysis (LTEA) Assay for Cyclin D1 (CCND1) using HepaRG (AID 2283451). Put shortly: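 Differentiated human HepaRG cells in serum-free induction medium were exposed 48 h to eight half-log concentrations up to 100 uM in 0.5% DMSO; mRNA quantified by TaqMan qRT-PCR, normalized to ACTB, GAPDH, POLR2A, fitted bidirectionally versus DMSO.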

Read-out in test [2]: catalase (CAT), CAT (gene 847)
Nature of the test: LTEA_HepaRG_CAT: Life Technologies and Expression Analysis (LTEA) Assay for catalase (CAT) using HepaRG (AID 2283452). Put shortly: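 HepaRG cells in serum-free induction medium, 0.5% DMSO vehicle, exposed 48 h in duplicate over 8 half-log concentrations from 100 uM. CAT mRNA measured by qRT-PCR, normalized to ACTB, GAPDH, POLR2A; bidirectional fit versus DMSO.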

Read-out in test [3]: flavin-containing dimethylaniline monooxygenases 3 (FMO3), FMO3 (gene 2328)
Nature of the test: LTEA_HepaRG_FMO3: Life Technologies and Expression Analysis (LTEA) Assay for flavin-containing dimethylaniline monooxygenases 3 (FMO3) using HepaRG (AID 2283453). Put shortly:
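Differentiated HepaRG cells in serum-free induction medium, exposed 48 h in duplicate to 8 half-log concentrations up to 100 uM in 0.5% DMSO. FMO3 mRNA by qRT-PCR, normalized to ACTB, GAPDH, POLR2A; bidirectional fit vs DMSO.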

Read-out in test [4]: Cytochrome P450 (CYP1A1), CYP1A1 (gene 1543)
Nature of the test: LTEA_HepaRG_CYP1A1: Life Technologies and Expression Analysis (LTEA) Assay for Cytochrome P450 (CYP1A1) using HepaRG (AID 2283454). Put shortly: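 Differentiated HepaRG cells in serum-free induction medium were exposed in duplicate for 48 h to eight half-log concentrations up to 100 uM in 0.5% DMSO. CYP1A1 mRNA was quantified by TaqMan qRT-PCR, normalized to ACTB, GAPDH and POLR2A.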

Read-out in test [5]: CFLAR gene, CFLAR (gene 8837)
Nature of the test: LTEA_HepaRG_CFLAR: Life Technologies and Expression Analysis (LTEA) Assay for CFLAR gene using HepaRG (AID 2283455). Put shortly: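 Differentiated HepaRG cells in serum-free induction medium were exposed 48 h in duplicate to eight half-log concentrations up to 100 uM in 0.5% DMSO; mRNA measured by TaqMan qRT-PCR, normalized to ACTB, GAPDH, POLR2A; bidirectional fitting versus DMSO.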

Read-out in test [6]: Forkhead box O1 (FOXO1), FOXO1 (gene 2308)
Kind of test: LTEA_HepaRG_FOXO1: Life Technologies and Expression Analysis (LTEA) Assay for Forkhead box O1 (FOXO1) using HepaRG (AID 2283456). Put shortly: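 Differentiated HepaRG cells, in serum-free induction medium with 0.5% DMSO, exposed 48 h in duplicate to 8-point half-log series from 100 uM. FOXO1 mRNA measured by TaqMan qRT-PCR, normalized to ACTB, GAPDH, POLR2A; bidirectional fit versus DMSO.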

Read-out in test [7]: growth arrest and DNA damage 45 (GADD45A), GADD45A (gene 1647)
Nature of the test: LTEA_HepaRG_GADD45A: Life Technologies and Expression Analysis (LTEA) Assay for growth arrest and DNA damage 45 (GADD45A) using HepaRG (AID 2283458). Put shortly:
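Cells plated and cultured 48 h, switched to serum-free induction medium, then dosed for 48 h (100 uM top, half-log dilutions, 0.5% DMSO). RNA was isolated and transcript measured by Fluidigm qRT-PCR.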

Read-out in test [8]: Forkhead box O3 (FOXO3), FOXO3 (gene 2309)
Kind of test: LTEA_HepaRG_FOXO3: Life Technologies and Expression Analysis (LTEA) Assay for Forkhead box O3 (FOXO3) using HepaRG (AID 2283459). Put shortly: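 Differentiated human HepaRG cells, 48 h post-plating, exposed in duplicate for 48 h in serum-free induction medium; 8-point half-log series from 100 uM in 0.5% DMSO. FOXO3 mRNA by TaqMan qRT-PCR, normalized to ACTB/GAPDH/POLR2A; bidirectional fit versus DMSO.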

Read-out in test [9]: growth arrest and DNA damage 45 (GADD45B), GADD45B (gene 4616)
Kind of test: LTEA_HepaRG_GADD45B: Life Technologies and Expression Analysis (LTEA) Assay for growth arrest and DNA damage 45 (GADD45B) using HepaRG (AID 2283461). Put shortly: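 Differentiated HepaRG cells, plated 48 h then switched to serum-free induction medium, were exposed 48 h in duplicate to eight half-log concentrations from 100 uM in 0.5% DMSO; mRNA quantified by qRT-PCR, normalized to ACTB/GAPDH/POLR2A, bidirectional fit versus DMSO.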

Read-out in test [10]: ABC Transporter (ABCC3), ABCC3 (gene 8714)
Kind of test: LTEA_HepaRG_ABCC3: Life Technologies and Expression Analysis (LTEA) Assay for ABC Transporter (ABCC3) using HepaRG (AID 2283462). Put shortly: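 HepaRG cells in serum-free induction medium were exposed for 48 h in duplicate to 8-point half-log concentrations topping at 100 uM in 0.5% DMSO. ABCC3 mRNA was measured by qRT-PCR normalized to ACTB, GAPDH and POLR2A, with bidirectional fitting versus DMSO.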

Read-out in test [11]: ABC Transporter (ABCB11), ABCB11 (gene 8647)
Kind of test: LTEA_HepaRG_ABCB11: Life Technologies and Expression Analysis (LTEA) Assay for ABC Transporter (ABCB11) using HepaRG (AID 2283463). Put shortly: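 Differentiated human HepaRG cells in serum-free induction medium, dosed in duplicate for 48 h. Eight-point half-log series from 100 uM in 0.5% DMSO; ABCB11 mRNA by qRT-PCR, normalized to ACTB, GAPDH, POLR2A, fitted bidirectionally versus DMSO.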

Read-out in test [12]: ABC Transporter (ABCC2), ABCC2 (gene 1244)
Kind of test: LTEA_HepaRG_ABCC2: Life Technologies and Expression Analysis (LTEA) Assay for ABC Transporter (ABCC2) using HepaRG (AID 2283464). Put shortly:
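HepaRG cells were plated 48 h, switched to serum-free induction medium, then exposed in duplicate for 48 h to 8 concentrations (top 100 uM, half-log steps, 0.5% DMSO). ABCC2 mRNA was measured by qRT-PCR normalized to ACTB/GAPDH/POLR2A; bidirectional fitting versus DMSO.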

Read-out in test [13]: Broad substrate specificity ATP-binding cassette transporter ABCG2 (Homo sapiens) (UniProt Q9UNQ0)
Kind of test: LTEA_HepaRG_ABCG2: Life Technologies and Expression Analysis (LTEA) Assay for ABC Transporter (ABCG2) using HepaRG (AID 2283465). Put shortly: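 Differentiated HepaRG cells were exposed for 48 h in serum-free induction medium to 8 half-log concentrations, top 100 uM, in 0.5% DMSO. ABCG2 mRNA was measured by qRT-PCR, normalized to ACTB, GAPDH and POLR2A, with bidirectional fitting versus DMSO.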

Read-out in test [14]: ATP-citrate lyase (ACLY), ACLY (gene 47)
Nature of the test: LTEA_HepaRG_ACLY: Life Technologies and Expression Analysis (LTEA) Assay for ATP-citrate lyase (ACLY) using HepaRG (AID 2283466). Put shortly:
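Differentiated HepaRG cells exposed 48 h in serum-free induction medium to eight half-log concentrations up to 100 uM in 0.5% DMSO, duplicates. Transcript measured by Fluidigm TaqMan qRT-PCR, normalized to ACTB, GAPDH, POLR2A; bidirectional fit versus DMSO.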

Read-out in test [15]: Peroxisomal acyl-coenzyme A oxidase 1 (ACOX1) gene, ACOX1 (gene 51)
Kind of test: LTEA_HepaRG_ACOX1: Life Technologies and Expression Analysis (LTEA) Assay for Peroxisomal acyl-coenzyme A oxidase 1 (ACOX1) gene using HepaRG (AID 2283467). Put shortly:
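HepaRG cells, plated 48 h then switched to serum-free induction medium, were exposed in duplicate for 48 h to 8-point half-log concentrations up to 100 uM in 0.5% DMSO. ACOX1 mRNA was measured by qRT-PCR, normalized to ACTB/GAPDH/POLR2A, and fitted bidirectionally versus DMSO.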

Read-out in test [16]: Alkaline Phosphatase, Placental (ALPP) gene, ALPP (gene 250)
Kind of test: LTEA_HepaRG_ALPP: Life Technologies and Expression Analysis (LTEA) Assay for Alkaline Phosphatase, Placental (ALPP) gene using HepaRG (AID 2283468). Put shortly:
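Differentiated human HepaRG cells were plated and cultured 48 h, then exposed in duplicate for 48 h in serum-free induction medium to eight half-log concentrations from 100 uM in 0.5% DMSO. ALPP mRNA was measured by TaqMan qRT-PCR, normalized to ACTB, GAPDH, POLR2A.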

Read-out in test [17]: Bcl-2 (BAD) gene, BAD (gene 572)
Kind of test: LTEA_HepaRG_BAD: Life Technologies and Expression Analysis (LTEA) Assay for Bcl-2 (BAD) gene using HepaRG (AID 2283469). Put shortly: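 Differentiated HepaRG cells were exposed in duplicate in 0.5% DMSO for 48 h to eight-point half-log concentrations up to 100 uM. BAD mRNA was measured by Fluidigm TaqMan qRT-PCR, normalized to ACTB, GAPDH and POLR2A, and fitted bidirectionally against DMSO.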

Read-out in test [18]: Bcl-2 (BAX) gene, BAX (gene 581)
Nature of the test: LTEA_HepaRG_BAX: Life Technologies and Expression Analysis (LTEA) Assay for Bcl-2 (BAX) gene using HepaRG (AID 2283470). Put shortly: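 HepaRG (human liver), 48 h exposure, duplicate wells. 8-pt curve, half-log from 100 uM, 0.5% DMSO. BAX transcript by TaqMan qRT-PCR; ACTB/GAPDH/POLR2A normalization; gain or loss vs DMSO baseline.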

Read-out in test [19]: ABC Transporter (ABCB1), ABCB1 (gene 5243)
Kind of test: LTEA_HepaRG_ABCB1: Life Technologies and Expression Analysis (LTEA) Assay for ABC Transporter (ABCB1) using HepaRG (AID 2283460). Put shortly: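 HepaRG cells exposed in duplicate for 48 h in serum-free induction medium to eight half-log concentrations up to 100 uM in 0.5% DMSO. ABCB1 mRNA quantified by qRT-PCR, normalised to ACTB, GAPDH and POLR2A; fitted bidirectionally versus DMSO.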

Active and inactive are the calls of the source. How the source made its calls: active means hit-call score of the fitted dose curve at least 0.9, where 1 is the maximum; inactive means score below 0.9.

Chain of Broad substrate specificity ATP-binding cassette transporter ABCG2 (Homo sapiens) (Q9UNQ0 whole entry, looked up): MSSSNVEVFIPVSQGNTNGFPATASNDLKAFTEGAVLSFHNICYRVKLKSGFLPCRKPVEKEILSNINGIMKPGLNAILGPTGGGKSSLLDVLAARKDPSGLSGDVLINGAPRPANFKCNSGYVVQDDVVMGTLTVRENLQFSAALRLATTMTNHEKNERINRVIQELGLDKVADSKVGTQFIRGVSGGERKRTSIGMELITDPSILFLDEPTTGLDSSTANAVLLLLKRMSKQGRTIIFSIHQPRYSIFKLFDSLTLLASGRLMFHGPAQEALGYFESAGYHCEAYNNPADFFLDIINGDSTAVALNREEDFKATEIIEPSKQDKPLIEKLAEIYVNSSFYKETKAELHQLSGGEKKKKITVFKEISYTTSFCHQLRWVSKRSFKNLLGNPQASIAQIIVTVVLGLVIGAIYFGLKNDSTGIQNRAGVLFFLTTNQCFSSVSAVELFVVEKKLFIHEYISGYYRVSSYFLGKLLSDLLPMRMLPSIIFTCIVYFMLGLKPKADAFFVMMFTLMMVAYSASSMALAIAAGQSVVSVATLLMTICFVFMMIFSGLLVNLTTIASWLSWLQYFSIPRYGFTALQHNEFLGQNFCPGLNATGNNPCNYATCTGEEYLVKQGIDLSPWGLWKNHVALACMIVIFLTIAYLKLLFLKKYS

In general, AC50 refers to the concentration at which the activity in the assay is half-maximal. Turning to `Cc1ccc(N=C=O)cc1N=C=O`, the call in test [1], in test [5], in test [6], in [7], in test [8] and in test [9] was inactive. In addition, the compound was called inactive in test [10], in test [12], in test [13], in test [15], in test [16] and in test [17]. The outcome in test [18] was inactive. Moreover, the AC50 was 19.7 µM (active) in [2]; 31.2 µM (active) in test [3]; 40.4 µM (active) in test [4]; 20.2 µM (active) in test [11]; 12.5 µM (active) in [14].

`CC(C)COC(=O)c1ccccc1C(=O)OCC(C)C`: the compound was classed as inactive in test [1], in test [2], in test [3], in test [5], in test [6] and in test [8]. Moreover, the compound was called inactive in test [19], in test [11], in [12], in [13], in test [14] and in [15]. Besides, the compound was classed as inactive in test [16], in [17] and in test [18]. Further, the concentration at half-maximal activity (AC50) in [4] is 59.1 µM (active).

Take `OCCCBr`: the compound was classed as inactive in test [1], in [2], in [3], in test [4], in [5] and in test [6]. Moreover, the outcome in test [7], in [8], in test [10], in test [11], in test [12] and in [13] was inactive. Also, the result in test [14], in [15], in test [16], in test [17] and in test [18] was inactive.

As to `CCC(C)c1ccc(O)cc1` (centres undefined), the call in [1], in test [2], in test [3], in test [4], in [5] and in test [6] was inactive. Also, the outcome in [8], in test [19], in [9], in [10], in test [11] and in test [12] was inactive. Further, the result in test [13], in [14], in [15], in test [16], in test [17] and in test [18] was inactive.
